# Compound activity: PubChem BioAssay, several laboratories
# ERb SRC1 inh: ER-beta (human) coactivator binding inhibition. hit rate 1.3% among 86,000. Q92731. TR-FRET ER-beta LBD / SRC1-Cy5 peptide binding; receptor agonist-loaded with 1 µM estradiol. inhibition, % at 25.6 µM. AID 633;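 active = compounds whose percent inhibition of the receptor-coactivator binding signal exceeds about 50% in the single-dose screen, limit read from the data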
# Target sequence (Q92731 whole entry, looked up, the tested form may be a part): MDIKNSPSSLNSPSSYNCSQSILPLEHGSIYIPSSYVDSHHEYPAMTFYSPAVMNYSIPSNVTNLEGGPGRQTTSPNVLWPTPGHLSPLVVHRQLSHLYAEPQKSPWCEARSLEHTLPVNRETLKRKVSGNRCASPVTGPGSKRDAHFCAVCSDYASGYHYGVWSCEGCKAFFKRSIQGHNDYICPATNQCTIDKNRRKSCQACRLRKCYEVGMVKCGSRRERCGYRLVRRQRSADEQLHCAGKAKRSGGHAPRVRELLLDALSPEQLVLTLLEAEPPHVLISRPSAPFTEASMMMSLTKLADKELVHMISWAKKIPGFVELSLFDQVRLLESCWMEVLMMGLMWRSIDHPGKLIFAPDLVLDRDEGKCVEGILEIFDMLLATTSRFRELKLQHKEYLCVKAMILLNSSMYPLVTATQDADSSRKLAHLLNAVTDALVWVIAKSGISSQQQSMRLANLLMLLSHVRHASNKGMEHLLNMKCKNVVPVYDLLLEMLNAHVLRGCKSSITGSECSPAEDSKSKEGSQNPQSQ
# EphB4 ephrin blk: antagonists of human EphB4-ephrin-B2 interaction | P54760 | EphB4 LBD / TNYL-RAW-Alexa532 peptide, fluorescence polarization | inhibition, % at 7 µM | hit rate 0.15% among 97,000 | AID 720;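 active = inhibition above the screen-wide mean inhibition plus 3 SD, cut at about 15% in these data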
# ERa coact pot: ER-alpha (human) coactivator binding potentiation; P03372; TR-FRET ERalpha-LBD/SRC-Cy5 coactivator binding, 2 h; 100 = basal binding, no effect; coactivator binding (% of control), % at 25.6 µM; hit rate 1.3% among 86,000; AID 639; in the data active = activity above about 200%;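 note: binding measured in presence of low estradiol as agonist stimulus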
# ERa SRC1 inh: blocks coactivator binding to human estrogen receptor alpha | P03372 | TR-FRET ER-alpha LBD / SRC-1 peptide, estradiol-bound | inhibition, % at 25.6 µM | hit rate 1.7% among 86,000 | AID 629; in the data active = inhibition above about 50%
# Hits are given with their value; – = inactive; · = no result shown; [ ] = another dose, or the depositor's remark. Sampled rows, rich in hits. Any-hit rate of the full collection: about 2.8%.
SMILES,ERb SRC1 inh,EphB4 ephrin blk,ERa coact pot,ERa SRC1 inh
O=C(O)c1ccc(C(=O)c2ccc3c(c2)C(=O)N(Cc2ccco2)C3=O)cc1,–,–,–,–
C1=CC2CC1CC2CNCc1ccco1 (stereo not given),–,–,–,–
N#Cc1c(N)nc(SCc2ccccn2)c(C#N)c1-c1cccs1,–,–,373[fluorescence artefact?],–
O=C(Nc1ccccc1-c1nc2ccccc2o1)c1ccc2c(c1)OCCO2,–,–,217[fluorescence artefact?],–
CCCn1c(SCC(=O)Nc2ccccc2Oc2ccccc2)n[nH]c1=O,–,–,–,–
Cc1ccc(-n2c(SCC(=O)Nc3nccs3)nc3c(c2=O)SCC3)cc1,–,·,–,–
Cc1cc(C)nc(NC2=NCC(=O)N2c2cc(Cl)cc(Cl)c2)n1,–,–,474[fluorescence artefact?],–
Cn1c(=O)c2c(nc(SCC(=O)NC3CCCCC3)n2C)n(C)c1=O,–,·,–,–
O=C(Oc1cccc(Nc2ncnc3ccccc23)c1)c1ccccc1Cl,·,–,·,·
O=C(C1=COCCO1)N1CCN(S(=O)(=O)c2cccc(Cl)c2Cl)CC1,60[fluorescence artefact?],–,–,–
COC(=O)c1ccc(N2CCN(C)CC2)c(NC(=O)c2cc3ccccc3o2)c1,–,–,–,–
Cc1ccc(-n2c(SCn3nnc4ccccc4c3=O)nnc2-c2cccnc2)c(C)c1,–,·,–,87[fluorescence artefact?]
Cc1cccc(N2CCN(C(=O)c3cc4c(=O)n(C)c5ccccc5c4n3C)CC2)c1C,–,–,312,–
COc1ccc(OC)c(-c2cc(C(=O)Nc3cc(C)on3)no2)c1,–,–,245.2[fluorescence artefact?],–
CC(C)c1nc2sc3c(NCc4ccco4)ncnc3c2c2c1COC(C)(C)C2,–,–,–,54[fluorescence artefact?]
Oc1ccc(C2Nc3cccc4cccc(c34)N2)c(O)c1,–,–,–,–
COc1ccc(NC(=O)CSc2nnc(C3CC3)n2-c2ccccc2)cc1,–,–,–,–
CCOC(=O)N1CCN(C(=S)Nc2cc(OC)c(OC)cc2C(=O)OC)CC1,·,–,·,·
CCOc1ccc(-n2c(SCC(=O)Nc3nccs3)nc3c(c2=O)SCC3)cc1,–,·,–,77[fluorescence artefact?]
Cn1ncc([N+](=O)[O-])c1C(=O)N1CCOCC1,·,–,·,·
COc1ccc(C(=O)N2CCN(C(=O)Cc3ccccc3)CC2)cc1OC,–,–,–,–
N#CC1=C(N)OC2=C(C(=O)CCC2)C1CCc1ccccc1 (stereo not given),–,–,–,100.0[fluorescence artefact?]
COc1ccc(C(C(=O)NC2CCCC2)N(C(=O)c2ccco2)c2ccc3c(c2)OCO3)cc1OC (stereo not given),57,–,–,–
CC1Cc2nc(SCC(=O)Nc3ccc4c(c3)OCO4)n(CCc3ccccc3)c(=O)c2S1 (stereo not given),–,·,–,–
COc1ccc(-c2cc(C(=O)Nc3ccc(C)cc3)no2)cc1,–,–,–,–
SMILES,ERb SRC1 inh,EphB4 ephrin blk,ERa coact pot,ERa SRC1 inh
O=CN1CC(=O)N(c2ccccc2)c2c([nH]c3ccccc23)C1,–,–,–,–
Cc1ccc(-n2c(O)c(C=Nc3ccc4c(c3)OCO4)c3ccccc3c2=O)cc1C,·,–,·,·
O=C(CCSc1ccc(Cl)cc1)NC12CC3CC(CC(C3)C1)C2,·,–,·,·
C/C(=N\NC(=O)c1ccccc1O)C1C(=O)c2ccccc2C1=O,·,–,·,·
C=C(C)CSc1nc2c(cc1C#N)CCC2,99.2[fluorescence artefact?],–,–,–
Cc1ccc(-c2nc3ccccc3[nH]2)cc1NC(=O)c1ccc2c(c1)OCO2,·,–,·,·
COC(=O)c1ccc(COc2ccccc2/C=N/NS(=O)(=O)c2ccccc2)cc1,·,–,·,·
COc1ccccc1N1CCN(C(=O)c2ccc3nc(-c4ccco4)c(-c4ccco4)nc3c2)CC1,66,–,–,68[fluorescence artefact?]
Cc1cc(C)nc(Sc2nc(Cl)nc(N(c3ccccc3)c3ccccc3)n2)n1,·,–,·,·
COc1ccc(C(=O)N2CCC(C(=O)Nc3ccccc3OC)CC2)cc1,–,–,223[fluorescence artefact?],–
COc1ccc(C(=O)NC2(C(F)(F)F)C(=O)Nc3c2c(=O)[nH]c(=O)n3CCc2ccc(OC)c(OC)c2)cc1 (stereo not given),–,–,–,–
Cc1ccccc1OCCN1C(=O)NC2(CCc3ccccc32)C1=O (stereo not given),–,–,–,–
Cc1ccc2cc(CCNC(=O)CC(C)C)c(=O)[nH]c2c1,·,–,·,·
CC(CC(=O)NC1CCCC1)c1ccccc1 (stereo not given),–,–,–,–
O=C1CC(c2ccco2)CC(O)=C1C=Nc1cc(Cl)ccc1O (stereo not given),–,–,–,52
Cc1ccc(Nc2nc(CSc3nnnn3-c3ccccc3)cs2)cc1,–,–,–,–
Cc1cc(C)c2cc(C#N)c(N3CCCC3)nc2c1,–,–,–,51[fluorescence artefact?]
Cc1nn2c(-c3cccc(NC(=O)CSc4nc5ccccc5o4)c3)nnc2c2ccccc12,55,–,–,69[fluorescence artefact?]
CCN(CC)C(=O)c1cc2c(=O)n3cccc(C)c3nc2n1C,–,–,–,–
CCC(C)c1ccc(OCCn2cc(/C=N/NC(=O)CSc3nnc(C)s3)c3ccccc32)cc1 (stereo not given),–,–,–,–
COc1ccc(CC(=O)Nc2cc(C)c3c(=O)oc4ccccc4c3n2)cc1,53[fluorescence artefact?],·,243,–
Cc1cccc(S(=O)(=O)c2c(N)n(/N=C/c3ccco3)c3nc4ccccc4nc23)c1,–,–,253,–
COc1ccc(NC(=O)C2CCN(C(=O)c3ccccc3)CC2)c(OC)c1,–,–,–,–
COc1cccc(-c2[nH]nc3c2C(c2ccoc2)C(C#N)=C(N)O3)c1 (stereo not given),58,–,–,–
N=c1c(-c2nc3ccccc3[nH]2)cc(C(=O)c2cccs2)nn1-c1ccccc1,62[fluorescence artefact?],–,–,92[fluorescence artefact?]
SMILES,ERb SRC1 inh,EphB4 ephrin blk,ERa coact pot,ERa SRC1 inh
COc1ccc(CCn2c(SCC(=O)Nc3cc(C)on3)nc3ccsc3c2=O)cc1OC,–,–,314,–
Cc1ccc2c(n1)CC(C)(C)CC2=O,·,–,·,·
Cc1cccn2c(=O)c3cc(C(=O)Nc4ccc(N(C)C)cc4)n(C)c3nc12,62[fluorescence artefact?],·,–,96[fluorescence artefact?]
Cc1c(NC(=O)c2ccc3c(c2)OCO3)cccc1-c1nc2ccccc2o1,–,–,–,–
COc1ccc(-n2ncc3c(SCC(=O)N4CCN(c5ccccc5OC)CC4)ncnc32)cc1,–,–,–,–
CCn1c(SCC(=O)Nc2ccc3c(c2)oc2ccccc23)nnc1-c1ccc(N)cc1,50[fluorescence artefact?],–,–,74
CC1=NOC(=O)/C1=C/c1ccc(-c2ccc(Cl)cc2)o1,–,–,–,64[fluorescence artefact?]
COc1nc(C)nc2c1sc(=S)n2C,–,–,–,–
Cc1ccc2c(c1)c1cccc3c1n2CCN3CCC(N)=O,60[fluorescence artefact?],–,–,–
Cc1ccc(CN2CCSc3ccc(C(=O)N4CCN(c5ncccn5)CC4)cc32)cc1,–,·,378[fluorescence artefact?],–
COc1ccc(CCNC(=O)c2cc(-c3ccccc3OC)on2)cc1OC,–,–,235.7[fluorescence artefact?],–
CCN(CC)CCCN(Cc1cc2cc3c(cc2[nH]c1=O)OCCO3)C(=O)Nc1ccc(F)cc1,–,–,–,–
O=c1[nH]nc(Sc2ncnc3sccc23)n1CCc1ccccc1,–,–,–,–
CC(=O)Nc1ccc(-c2nnc(SCC(=O)Nc3ccc4c(c3)oc3ccccc34)n2C)cc1,–,–,–,–
Cc1ccc(N(CC(O)CON=C2c3ccccc3-c3ccccc32)S(C)(=O)=O)cc1 (stereo not given),–,–,–,–
NC1CCCCC1N=Cc1c(O)n(CCc2ccc(F)cc2)c(=O)[nH]c1=O (stereo not given),–,–,–,72[fluorescence artefact?]
